According to PubChem BioAssay AID1259318 (Sanford-Burnham Center for Chemical Genomics, 2017):
Out of some 370,000 compounds screened, about 3,000 (0.81%) were called active. This is one part of a sample in which actives are shown more often than they occur.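 How the source made its calls: active means activity above about 14% (limit read from the data; passing the limit was not always enough); inactive means the rest.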

These compounds were tested against Nuclear receptor subfamily 1 group D member 1 (Homo sapiens) (UniProt P20393) (assay: Rev-erbα–DNA interaction modulation – biochemical, FITC-DNA, fluorescence polarization, uHTS, primary screen (AID 1259318;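 further: 0% = DMSO wells with 35 nM protein and 100% = DMSO wells with 750 nM protein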)). Details: Rev-erbα–FITC-DNA binding, 90 min, at 10 µM, stronger effect = higher value.
Sequence of Nuclear receptor subfamily 1 group D member 1 (Homo sapiens) (P20393 whole entry, looked up): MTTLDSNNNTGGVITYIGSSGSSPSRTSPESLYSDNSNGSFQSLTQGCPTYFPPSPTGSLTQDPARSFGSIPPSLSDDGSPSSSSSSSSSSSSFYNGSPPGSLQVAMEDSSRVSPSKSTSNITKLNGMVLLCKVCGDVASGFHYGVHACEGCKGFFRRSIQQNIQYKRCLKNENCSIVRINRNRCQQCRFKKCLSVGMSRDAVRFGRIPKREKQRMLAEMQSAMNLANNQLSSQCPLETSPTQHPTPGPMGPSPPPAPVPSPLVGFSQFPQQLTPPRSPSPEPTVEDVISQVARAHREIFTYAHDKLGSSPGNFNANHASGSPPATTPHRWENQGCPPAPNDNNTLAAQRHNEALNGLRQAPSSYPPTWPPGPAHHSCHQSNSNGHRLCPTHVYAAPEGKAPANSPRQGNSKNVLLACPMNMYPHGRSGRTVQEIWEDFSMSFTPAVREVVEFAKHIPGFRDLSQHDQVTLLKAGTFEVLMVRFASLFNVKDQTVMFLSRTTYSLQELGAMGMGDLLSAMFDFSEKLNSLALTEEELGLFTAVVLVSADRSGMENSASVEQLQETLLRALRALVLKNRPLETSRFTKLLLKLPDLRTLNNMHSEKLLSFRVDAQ

Row | SMILES | activity
1 | Cc1nn(C)cc1N1C(=O)c2cccc3c(N)ccc(c23)C1=O | 153% (active)
2 | CCOC(=O)N1CCN(c2cc(C)c([N+](=O)[O-])cc2F)CC1 | -1.95% (inactive)
3 | Cc1cc(C#N)c(SCC(N)=O)nc1-c1ccc(F)cc1 | -0.55% (inactive)
4 | COC(=O)/C(=C1\Oc2ccc(C(C)(C)C)cc2S1)C(F)(F)F | 2.88% (inactive)
5 | C/C(Cn1nnc2ccccc21)=N\OC(=O)c1cc(F)c(F)cc1Cl | 2.02% (inactive)
6 | COC(=O)c1cccc(Cn2ccc3ccc(-c4ccc5ccn(C(=O)C6CCCCC6)c5c4)cc32)c1 | 33.7% (active)
7 | CCCCCCCCCCCCCCCCO | 2.41% (inactive)
8 | CCOc1ccc(C)cc1S(=O)(=O)NC1CCCCCC1 | 4.62% (inactive)
9 | CS(=O)(=O)c1ccc(Cl)c(NC(=O)COC(=O)c2ncc(Cl)c(Cl)c2Cl)c1 | -0.27% (inactive)
10 | CCN(CC)S(=O)(=O)c1cccc(NC(=O)c2ccc(S(=O)(=O)N3CCCC3)cc2)c1 | 5.55% (inactive)
11 | Nc1cccc(OCCCCCOc2cccc(N)c2)c1 | 5% (inactive)
12 | Cc1cc(NCc2cccnc2)no1 | 2.81% (inactive)
13 | O=c1ccc2c(-c3ccccc3S(=O)(=O)O)c3ccc(O)c(O)c3oc-2c1O | -56.3% (inactive)
14 | CCOC(=O)c1c(NC(=O)CN2C(=O)NC3(CCC(C)CC3)C2=O)sc(C)c1CC (configuration not stated) | 21.8% (active)
15 | C/C(Cc1ccccc1)=N\NC(=O)CNC(=O)c1cccc(Br)c1 | -0.21% (inactive)
16 | CCc1ccc(S(=O)(=O)Nc2ccc(C)c(NS(C)(=O)=O)c2)cc1 | -7.94% (inactive)
17 | C/C(=N\NC(=O)c1cc2c(s1)CCC(C)C2)c1cccnc1 (configuration not stated) | -5.04% (inactive)
18 | CCC(=O)O[C@]1(C(=O)CCl)[C@@H](C)CC2C3CCC4=CC(=O)C=C[C@]4(C)[C@@]3(F)[C@@H](O)C[C@@]21C (some centres not stated) | 0.94% (inactive)
19 | CC(C)CCn1c(=O)c2c(nc3n2CCCN3Cc2ccccc2)n(C)c1=O | -1.34% (inactive)

Row | SMILES | activity
20 | COc1ccc(CCNC(=O)CSc2nc(C)nc3c2oc2ccccc23)cc1OC | -3.78% (inactive)
21 | CC1OC(O[C@H]2/C=C/C=C/C=C/C=C/C=C/C=C/C=C/[C@H](C)[C@@H](O)[C@@H](C)[C@H](C)OC(=O)CC(O)CC(O)CCC(O)C(O)CC(O)CC3(O)C[C@H](O)C(C(=O)O)C(C2)O3)C(O)[C@H](N)C1O (some centres not stated) | 1.39% (inactive)
22 | CCn1c(=O)cc(SCC(=O)NCCC2=CCCCC2)c2ccccc21 | -0.99% (inactive)
23 | COc1ccc(N(CC(=O)NCc2ccc(F)cc2)C(=O)CCC(=O)Nc2nccs2)cc1 | -2.56% (inactive)
24 | Cc1sc2nc(-c3ccccc3F)oc(=O)c2c1C | 1.33% (inactive)
25 | Cc1ccc(S(=O)(=O)N(Cc2cc3ccccc3[nH]c2=O)CC2CCCO2)cc1 (configuration not stated) | -1.97% (inactive)
26 | CCCOc1cc(C)c(S(=O)(=O)n2nnc3ccccc32)cc1C | -0.13% (inactive)
27 | Cc1cc(C)c(/C=C2\C(=O)Nc3ccccc32)[nH]1 | 22.7% (active)
28 | CCN(CC)S(=O)(=O)c1ccc(C(=O)N2CCN(C3=NS(=O)(=O)c4ccccc43)CC2)cc1 | -1.88% (inactive)
29 | CON(C)S(=O)(=O)c1ccc2c(c1)NC(=O)C1CCCN21 (configuration not stated) | -3.22% (inactive)
30 | Cc1cc(NC(=O)CSc2nc(C(C)C)nc3sc4c(c23)CCC(C)C4)no1 (configuration not stated) | 58.2% (active)
31 | CCOC(=O)c1nnn2c1nc(N1CCN(c3ccccc3)CC1)c1ccccc12 | -1.6% (inactive)
32 | CN1C(=O)c2ccc(C(=O)Nc3ccc(Br)cn3)cc2C1=O | 73.7% (active)
33 | Cc1ccc2c(C)c(C(=O)N3CCC(N4CCC(C(=O)NC5CC5)CC4)CC3)oc2c1 | 5.47% (inactive)
34 | Cn1c(=O)n(C)c2cc(/C=N/NC(=O)c3cccc(Br)c3)ccc21 | 49.2% (active)
35 | O=C(NC1CCC1)c1ccc(C#Cc2cccc(F)c2)c[n+]1[O-] | 1.34% (inactive)
36 | O=C(c1cccc(Br)c1)N1CCN(C2=NS(=O)(=O)c3ccccc32)CC1 | 1% (inactive)
37 | CC(C)Cn1c(CN(Cc2ccccc2)Cc2ccccc2)nc2c1c(=O)n(C)c(=O)n2C | 42.6% (active)
38 | COc1ccc(CNC(=O)C2CCN(C(=O)c3ccco3)CC2)cc1 | -1.19% (inactive)

Row | SMILES | activity
39 | O=C1C(=O)N(Cc2ccc(-c3ccsc3)cc2)c2ccc(OC(F)(F)F)cc21 | -0.04% (inactive)
40 | O=C(CSc1nnc(-c2cccc(Cl)c2)n1Cc1ccco1)Nc1ccc(OCc2ccccc2)cc1 | 4.77% (inactive)
41 | Cc1cc(C(=O)OCC(=O)Nc2ccc(F)c(F)c2)c(C)o1 | 4.64% (inactive)
42 | CCOC(=O)c1ccc(NC(=S)N2CCN(c3ccccn3)CC2)cc1 | 26.1% (active)
43 | C=CCC1(CC=C)CCCN1C(=O)c1cc(COc2ccc(-n3cncn3)cc2)on1 | 3.62% (inactive)
44 | CC(C)CC(=O)N1CCN(Cc2ccccc2Br)CC1 | 1.77% (inactive)
45 | Cc1ccc(S(=O)(=O)N2[C@@H](Cc3ccccc3)CO[C@H]2CC(=O)OCc2ccccc2)cc1 | -1.88% (inactive)
46 | COc1ccc(-c2nn(C)c(=O)c3ccccc23)cc1NC(=O)COc1ccccc1 | 25.4% (active)
47 | CCOC(=O)c1sc(=NC(=O)c2ccc(Br)cc2)n(C)c1C | 51.4% (active)
48 | O=C(O)c1ccn(COc2ccc(Br)cc2)n1 | -0.74% (inactive)
49 | Cc1[nH]c2ccccc2c1SCC(=O)Nc1nccs1 | 4.6% (inactive)
50 | Cc1cc(C)c2nc(SCC(=O)N(C)C3CCS(=O)(=O)C3)cc(C)c2c1 (configuration not stated) | 64% (active)
51 | CCCc1nnc(NC(=O)CCC(=O)NC2CC2)s1 | -1.12% (inactive)
52 | CCOC(=O)c1ccc(NC(=O)CCn2c(=O)oc3ccccc32)cc1 | -4.86% (inactive)
53 | O=C(CN1CCC(NC(=O)C2CC2)CC1)Nc1ccccc1[N+](=O)[O-] | -2.64% (inactive)
54 | C/C=C/C=C/C(=O)OCC(=O)Nc1ccc(Cl)cc1 | -1.79% (inactive)
55 | Cc1ccc(NS(=O)(=O)c2cc3c(cc2C)NC(=O)CO3)cc1 | 10.7% (inactive)
56 | Oc1c(Br)cc(/C=N/NC(=S)NCC2CCCO2)cc1Br (configuration not stated) | -2.6% (inactive)
57 | O=C(CS(=O)(=O)c1cn(Cc2cccc(F)c2)c2ccccc12)N1CCCCC1 | -9.9% (inactive)
